From PubChem BioAssay AID1159580 (chemical genetic matrix, 2015)
The campaign covered roughly 5,500 compounds. About 2,000 (36%) were called active. Another 18% or so got no clear call; they are omitted. The list shows a part of the results. A number with no mark means an inactive call. Rule as the data show it: active = normalized growth mostly below about 0.91 (no sharp cut-off); inconclusive = no clear call, values can overlap the other calls; inactive = mostly above about 0.92.

Assay: chemical genetic growth profiling, strain panel (AID 1159580);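 also: tested at 20 µM; growth read once vehicle control cultures reached saturation at 30 °C; 1 = growth at the plate median or of vehicle wells; lower values mean less growth of the strain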
Conditions: S. cerevisiae deletion strains, growth OD

SMILES: Clc1ccc(C(OCCN2CCCCC2)c2ccccc2)cc1 (stereo not drawn)
- normalized growth (locus YAL013W, strain DEP1, active compounds read low): 1
- normalized growth (locus YAL021C, strain ccr4, active compounds read low): 0.954
- normalized growth (locus YAL026C, strain drs2, active compounds read low): 1.02
- normalized growth (locus YAL030W, strain snc1, active compounds read low): 1.01
- normalized growth (locus YBL061C, strain skt5, active compounds read low): 1.02
- normalized growth (locus YBR009C, strain hhf1, active compounds read low): 1
- normalized growth (locus YBR021W, strain FUR4, active compounds read low): 0.833 (active)
- normalized growth (locus YBR023C, strain chs3, active compounds read low): 1.02
- normalized growth (locus YBR171W, strain sec66, active compounds read low): 1.02
- normalized growth (locus YBR229C, strain ROT2, active compounds read low): 0.999
- normalized growth (locus YBR231C, strain swc5, active compounds read low): 1.01
- normalized growth (locus YBR279W, strain paf1, active compounds read low): 1.02
- normalized growth (locus YCL011C, strain gbp2, active compounds read low): 1.03
- normalized growth (locus YCL016C, strain dcc1, active compounds read low): 1.03
- normalized growth (locus YCL029C, strain bik1, active compounds read low): 1.01
- normalized growth (locus YCL061C, strain MRC1, active compounds read low): 1.02
- normalized growth (locus YCL069W, strain vba3, active compounds read low): 1.02
- normalized growth (locus YCR088W, strain abp1, active compounds read low): 1.02
- normalized growth (locus YDL005C, strain med2, active compounds read low): 1.01
- normalized growth (locus YDL035C, strain GPR1, active compounds read low): 0.986
- normalized growth (locus YDL040C, strain nat1, active compounds read low): 1.02
- normalized growth (locus YDL074C, strain BRE1, active compounds read low): 0.947
- normalized growth (locus YDL101C, strain DUN1, active compounds read low): 1
- normalized growth (locus YDL134C, strain PPH21, active compounds read low): 0.995
- normalized growth (locus YDL185W, strain tfp1, active compounds read low): 1
- normalized growth (locus YDL192W, strain arf1, active compounds read low): 1.01
- normalized growth (locus YDR001C, strain nth1, active compounds read low): 1.02
- normalized growth (locus YDR069C, strain doa4, active compounds read low): 0.969
- normalized growth (locus YDR101C, strain arx1, active compounds read low): 0.982
- normalized growth (locus YDR137W, strain rgp1, active compounds read low): 1.21 [resistant] (active)
- normalized growth (locus YDR150W, strain NUM1, active compounds read low): 1.01
- normalized growth (locus YDR159W, strain sac3, active compounds read low): 1.03
- normalized growth (locus YDR162C, strain NBP2, active compounds read low): 0.993
- normalized growth (locus YDR195W, strain ref2): 1.07
- normalized growth (locus YDR297W, strain sur2, active compounds read low): 1.03
- normalized growth (locus YDR318W, strain mcm21, active compounds read low): 0.983
- normalized growth (locus YDR334W, strain swr1, active compounds read low): 1.03
- normalized growth (locus YDR335W, strain msn5, active compounds read low): 1.03
- normalized growth (locus YDR388W, active compounds read low): 0.924 (active)
- normalized growth (locus YDR392W, strain spt3, active compounds read low): 1.04
- normalized growth (locus YDR502C, strain sam2, active compounds read low): 0.983
- normalized growth (locus YEL003W, strain gim4, active compounds read low): 1.01
- normalized growth (locus YEL037C, strain rad23, active compounds read low): 1.02
- normalized growth (locus YEL061C, strain CIN8 (second series), active compounds read low): 1.03
- normalized growth (locus YEL061C, strain CIN8, active compounds read low): 1.01
- normalized growth (locus YER015W, strain faa2, active compounds read low): 1.02
- normalized growth (locus YER016W, strain bim1, active compounds read low): 1.02
- normalized growth (locus YER110C, active compounds read low): 1
- normalized growth (locus YER111C, strain swi4, active compounds read low): 1.01
- normalized growth (locus YER155C, strain BEM2 (second series), active compounds read low): 1.01
- normalized growth (locus YER155C, strain BEM2, active compounds read low): 1
- normalized growth (locus YER167W, strain BCK2, active compounds read low): 0.998
- normalized growth (locus YFR010W, strain ubp6, active compounds read low): 0.986
- normalized growth (locus YGL078C, strain dbp3, active compounds read low): 0.99
- normalized growth (locus YGL086W, strain mad1, active compounds read low): 0.974
- normalized growth (locus YGL167C, strain pmr1, active compounds read low): 1.02
- normalized growth (locus YGL173C, strain kem1, active compounds read low): 1.01
- normalized growth (locus YGL227W, strain vid30, active compounds read low): 1.02
- normalized growth (locus YGL240W, strain doc1, active compounds read low): 1.02
- normalized growth (locus YGL248W, strain PDE1, active compounds read low): 0.99
- normalized growth (locus YGL253W, strain hxk2, active compounds read low): 1.02
- normalized growth (locus YGR078C, strain PAC10, active compounds read low): 0.977
- normalized growth (locus YGR135W, strain pre9, active compounds read low): 0.951
- normalized growth (locus YGR229C, strain SMI1, active compounds read low): 0.901
- normalized growth (locus YGR252W, strain gcn5, active compounds read low): 0.888
- normalized growth (locus YHR013C, strain ard1, active compounds read low): 0.895
- normalized growth (locus YHR027C, strain rpn1, active compounds read low): 1.03
- normalized growth (locus YHR030C, strain SLT2, active compounds read low): 1
- normalized growth (locus YHR079C, strain IRE1 (second series), active compounds read low): 0.994
- normalized growth (locus YHR094C, strain hxt1, active compounds read low): 0.997
- normalized growth (locus YHR129C, strain ARP1, active compounds read low): 1
- normalized growth (locus YHR142W, strain chs7, active compounds read low): 1.01
- normalized growth (locus YHR200W, strain rpn10, active compounds read low): 0.989
- normalized growth (locus YIL066C, strain RNR3, active compounds read low): 0.988
- normalized growth (locus YIL073C, strain SPO22, active compounds read low): 1.12
- normalized growth (locus YIL125W, strain kgd1, active compounds read low): 1
- normalized growth (locus YIR030C, strain dcg1, active compounds read low): 0.996
- normalized growth (locus YJL092W, strain hpr5, active compounds read low): 1.02
- normalized growth (locus YJL095W, strain BCK1 (second series), active compounds read low): 1.03
- normalized growth (locus YJL095W, strain BCK1, active compounds read low): 0.913
- normalized growth (locus YJL115W, strain asf1, active compounds read low): 1.02
- normalized growth (locus YJL129C, strain trk1, active compounds read low): 1.04
- normalized growth (locus YJL134W, strain LCB3, active compounds read low): 1
- normalized growth (locus YJL154C, strain vps35, active compounds read low): 1.01
- normalized growth (locus YJL164C, strain tpk1, active compounds read low): 1.02
- normalized growth (locus YJL166W, strain qcr8, active compounds read low): 1.01
- normalized growth (locus YJL168C, strain set2, active compounds read low): 1
- normalized growth (locus YJL187C, strain SWE1 (second series), active compounds read low): 0.983
